# Assay results as given in PubChem BioAssay AID504832 (National Center for Advancing Translational Sciences (NCATS), 2011).
# In all, about 310,000 compounds went through this assay and about 18,000 (5.8%) were called active. Inconclusive results (about 22%) are left out. Calls come from the whole dose curve; as a rule, active = well fitted inhibition curve with a large enough effect; inconclusive = small, poorly fitted or top-dose-only effect, or another doubt; inactive = no such curve, though single readings can be large or run the other way. The sample as a whole holds a higher share of actives than the screen did.
# Test: Primary qHTS for delayed death inhibitors of the malarial parasite plastid, 48 hour incubation
# Details: P. falciparum luciferase growth in erythrocytes; series mostly up to 28.7 µM; activity change, negative = inhibition: at the top concentration
# Procedure, shortened: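 Compounds are pin-transferred into medium, infected erythrocytes (2% hematocrit, 0.1% parasitemia final) are added, and plates sit one parasite generation at 37 C in 5% CO2. Detection reagent is then added and luminescence measured.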
# % is set by controls: 0 for no effect and ±100 for the full control effect; potency is the fitted concentration of half-maximal effect.
SMILES,"activity change, negative = inhibition",Potency
CCOC(=O)C1CCN(C(=O)COC(=O)C2CCN(S(=O)(=O)c3ccc4c(c3)OCCO4)CC2)CC1,,13.1 µM (active)
Cc1cccc(OP(=O)(Nc2c(C)n(C)n(-c3ccccc3)c2=O)Oc2cccc(C)c2)c1,13.2% (inactive),
CCOC(=O)N1CCN(C(=O)c2ccc(S(=O)(=O)c3ccc(C)cc3)c(NC(C)=O)c2)CC1,-6.92% (inactive),
Cc1cccc2sc(N(CCCN(C)C)C(=O)CCS(=O)(=O)c3ccccc3)nc12,22.4% (inactive),
COC(=O)C1=C(c2ccc(C(C)=O)cc2)C[C@@H]2CC[C@H]1N2C(=O)NCCNC(C)=O,37.2% (inactive),
COc1ccc(NS(=O)(=O)c2cccc3nsnc23)cc1Cl,-4.88% (inactive),
Cc1cc2nc(-c3ccc(NC(=O)c4cccnc4)cc3)oc2cc1C,-24% (inactive),
CCOc1cc(C(=S)N2CCOCC2)ccc1OS(=O)(=O)c1ccc(Br)cc1,-22.3% (inactive),
O=C(Nc1cccc(-c2nc3ccccc3[nH]2)c1)c1ccc(C(=O)Nc2cccc(-c3nc4ccccc4[nH]3)c2)cc1,,0.37 µM (active)
COC(=O)c1ccc(C(=O)OC)c(NC(=S)N2CCN(c3cc(Cl)ccc3C)CC2)c1,14.3% (inactive),
O=C(NNc1ccccc1Cl)C(O)(c1cccc(C(F)(F)F)c1)c1cccc(C(F)(F)F)c1,,3.29 µM (active)
Cc1ccc(C)c(NC(=O)COC(=O)Cn2c(C)csc2=O)c1,1.84% (inactive),
Cc1ccnc(NC(=O)CNC(=O)c2ccccc2)c1,57.5% (inactive),
Cc1ccc(Cl)c(OCC(=O)N2CCc3ccccc3C2)c1,24.2% (inactive),
CCOc1ccc(OCC(=O)OC(C)C(=O)NC2CCCCC2C)cc1 (stereo not drawn),2.72% (inactive),
CCOc1ccc2[nH]c3nc(SCC(=O)NC4CCCC4)nnc3c2c1,1.69% (inactive),
CCCCOC(=O)Cn1c(=N)n(CCN(CC)CC)c2ccccc21,19.6% (inactive),
Cc1ccccc1NC(=O)Cc1nc(COC(=O)c2cccnc2Cl)cs1,-12.1% (inactive),
COC(=O)c1c(C)[nH]c(C(=O)NCCc2ccc(S(N)(=O)=O)cc2)c1C,-0.575% (inactive),
CC(CC(=O)Nc1cc(C(F)(F)F)ccc1Cl)c1ccccc1 (stereo not drawn),5.12% (inactive),
CNC(=O)N1c2ccccc2C=Cc2ccccc21,-13% (inactive),

SMILES,"activity change, negative = inhibition",Potency
O=C(N/N=C/c1cccc(OC(=O)c2ccc([N+](=O)[O-])cc2)c1)c1cccnc1,13% (inactive),
COCCCNc1nc2c(-c3cccc(C)c3)nnn2c2ccc(Cl)cc12,-9.36% (inactive),
CC1=CC(C)(C)Nc2ccc(OC(=O)CN3C(=O)C4CCCCC4C3=O)cc21 (stereo not drawn),,10.4 µM (active)
Cc1ccc(CSc2nsc(C)c2C#N)cc1,18% (inactive),
OCC1(Cc2ccccc2)CCN(Cc2cc3ccccc3o2)CC1,-33% (inactive),
COc1ccc(Cl)cc1C(=O)OCC(=O)NCc1cccs1,-24.5% (inactive),
CCCn1c(N)c(C(=O)CSc2nnc(-c3cccnc3)n2-c2ccc(C)cc2C)c(=O)[nH]c1=O,,9.28 µM (active)
CS(=O)(=O)N(CC(=O)Nc1ccc(F)cc1)C1CCCCC1,33.5% (inactive),
CC(C)(C)NC(=O)Cn1cnc([N+](=O)[O-])n1,10.5% (inactive),
O=C(Nc1ccc(OCC(=O)N2CCOCC2)cc1)c1cc(F)c(F)cc1Cl,43.6% (inactive),
C=CCN1C=C2C(=O)C(C)(OC(=O)CCc3ccccc3)C(=O)C=C2C=C1c1ccc(C#N)cc1 (stereo not drawn),,11.7 µM (active)
Cc1cc(C)cc(NC(=O)CN2C(=O)c3ccccc3C2=O)c1,7.91% (inactive),
COc1ccc([C@H]2CC(=O)C=C(/C=C/c3ccccc3)C2)cc1,-11.3% (inactive),
COc1ccc(C(=O)NC(=S)N2CCCCC2c2cccnc2)cc1OC (stereo not drawn),-13.4% (inactive),
CCOC(CNC(=O)C(=O)NCC(c1ccco1)N1CCN(c2ccc(OC)cc2)CC1)OCC (stereo not drawn),3.86% (inactive),
NC(=O)Nc1cccc(C(F)(F)F)c1,25.6% (inactive),
CN(C)C(=O)c1ccc(NC(=O)c2ccccc2-c2ccccc2)cc1,-3.63% (inactive),
Cc1ccccc1CSCCNC(=O)c1ccc(N(C)S(=O)(=O)c2ccccc2)cc1,-4.77% (inactive),
Clc1ccc2nc3c(c(-c4ccccc4)c2c1)CNCC3,,13.1 µM (active)
COc1ccc([N+](=O)[O-])cc1NCC(=O)c1ccc(C)cc1,-14.1% (inactive),
COc1ccc(-c2nnc(SC(C)C(=O)NC3CC3)o2)cc1 (stereo not drawn),,10.4 µM (active)

SMILES,"activity change, negative = inhibition",Potency
COc1ccc(-n2nc(C(=O)NCC(=O)N3CCN(c4ccccc4OC)CC3)c3ccccc3c2=O)c(OC)c1,,1.04 µM (active)
O=C(CCNC(=O)c1ccc([N+](=O)[O-])cc1)NC1CCCCC1,78.6% (inactive),
Cc1ccc(Cc2nnc(SCC(=O)Nc3ccccc3C)[nH]c2=O)cc1,10% (inactive),
CCOC(=O)c1ccc(NC(=O)c2cccnc2)cc1,25.6% (inactive),
O=S(=O)(c1ccc(F)cc1)N1CCN(C(=S)NCc2ccco2)CC1,,1.47 µM (active)
Cc1ccc([N+](=O)[O-])cc1S(=O)(=O)N1CCCN(C)CC1,18.6% (inactive),
COc1ccc(N2CCN(C(=O)Cn3cnc4sc(C)c(S(=O)(=O)N5CCOCC5)c4c3=O)CC2)cc1,-4.67% (inactive),
O=C(O)CCC(=O)Nc1ccc(OCC2CCCO2)cc1 (stereo not drawn),-4.69% (inactive),
CCOc1ccc(-n2c(SCC(N)=O)nnc2-c2ccco2)cc1,12.9% (inactive),
S=C(NCCc1ccccc1)N1CCn2cccc2C1c1ccncc1 (stereo not drawn),,10.4 µM (active)
O=C(NCc1ccncc1)C(=O)NCC1OCCN1S(=O)(=O)c1ccc(Br)cc1 (stereo not drawn),9.05% (inactive),
CC(C)c1csc(CN2CCC(CO)(Cc3ccccc3)CC2)n1,24.2% (inactive),
COc1ccc(/C=C(/NC(=O)c2ccccc2)C(=O)Nc2cccc(C(=O)O)c2)cc1,2.11% (inactive),
CCOC(=O)C1CCN(S(=O)(=O)c2ccc3c(c2)N(C(C)=O)CCO3)CC1,10% (inactive),
CCOC(=O)c1cnc2ccc(F)cc2c1Nc1ccc2c(c1)OCCO2,,9.28 µM (active)
Cc1csc2nc(O)c(C(=O)NCCN3CCOCC3)c(=O)n12,-13.4% (inactive),
CS(=O)(=O)N1CCN(C(=O)c2cc3ccccc3oc2=O)CC1,-0.673% (inactive),
CCN(C(=O)COC(=O)CCOc1cccc(C)c1)c1c(N)n(Cc2ccccc2)c(=O)[nH]c1=O,22.5% (inactive),
Cc1cc(C)c(CN2CCN(C(=O)Cn3ccc(NC(=O)OCc4ccccc4)nc3=O)CC2)c(C)c1,-1.32% (inactive),
COc1ccc(CNC(=O)CSc2n[nH]c(N)n2)cc1OC,33.8% (inactive),
CCC1=C(OC(=O)N(CC)CC)N2C(=O)OC(=NCC3CC3)[C@]2(C)[C@H]2C1=CC[C@H]1C(=O)N(CC(=O)OC)C(=O)[C@H]12,19.4% (inactive),
